Among the test systems are SR leukemia; RPMI-8226 leukemia; OVCAR-8 ovarian; OVCAR-5 ovarian; OVCAR-4 ovarian; SK-OV-3 ovarian; IGROV1 ovarian; OVCAR-3 ovarian; HS 578T breast; NCI/ADR-RES ovarian; T-47D breast; BT-549 breast; MDA-MB-435 melanoma; SW-620 colon; MCF7 breast; HCT-116 colon; HCC-2998 colon; KM12 colon.
Holding throughout (assay): NCI-60 one-dose screen, 48 h (100 = growth as untreated, 0 = no growth, -100 = all killed)
Holding throughout (conditions): 10 µM

About 83,000 compounds went through this panel and 20% of them were active in at least one assay; those are over-represented in the sample as a whole.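 Single-concentration screen, 48 h exposure, 96-well plates. Endpoint: percent growth. Below 10 = active.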 Values without a mark were called inactive. The source made the active and inactive calls.

With `Cc1cc2cc3c(=O)[nH]c(=O)cc-3n(CC(O)C(O)C(O)CO)c2cc1C` (configuration not stated), the growth in the experiment on SR leukemia is 111%; with RPMI-8226 leukemia it was 106%; in the experiment on OVCAR-8 ovarian, 97.3%; in the experiment with OVCAR-5 ovarian it was 106%; in the experiment on OVCAR-4 ovarian, 109%; with SK-OV-3 ovarian, 99.1%. In addition, the growth in the experiment with IGROV1 ovarian was 112%; in the experiment on OVCAR-3 ovarian, 103%; in the experiment on HS 578T breast it was 101%; with NCI/ADR-RES ovarian it was 105%; with T-47D breast, 95.1%; in the experiment on BT-549 breast, 104%. Further, the growth was 104% in the experiment with MDA-MB-435 melanoma; 89.8% with SW-620 colon; 101% in the experiment on MCF7 breast; 101% in the experiment on HCT-116 colon; 109% in the experiment with HCC-2998 colon; 108% with KM12 colon.
With `COc1ccc(-c2nnc(COc3ccc(NC(=O)Nc4cccc(C(F)(F)F)c4)cc3F)o2)cc1`, the growth is 3.93% (active) in the experiment on SR leukemia; 33.6% in the experiment on RPMI-8226 leukemia; 49.1% in the experiment with OVCAR-8 ovarian; 82.5% with OVCAR-5 ovarian; 61.4% in the experiment on OVCAR-4 ovarian; 103% with SK-OV-3 ovarian. The growth is 68.8% with IGROV1 ovarian; 56.9% in the experiment on OVCAR-3 ovarian; 67.3% in the experiment on HS 578T breast; 54.8% in the experiment on NCI/ADR-RES ovarian; 34.8% with T-47D breast; 82.7% in the experiment with BT-549 breast. In addition, the growth in the experiment with MDA-MB-435 melanoma was 61.6%; in the experiment on SW-620 colon it was 54.3%; in the experiment with MCF7 breast, 88.7%; in the experiment on HCT-116 colon, 56.7%; in the experiment on HCC-2998 colon it was 50.9%; in the experiment with KM12 colon it was 24%.
In the case of `COc1ccc(/C=C2\CCC3C(CCCC34OCCO4)C2=O)cc1` (configuration not stated), the growth was 35.5% with SR leukemia; 81.2% in the experiment with RPMI-8226 leukemia; 97.2% in the experiment on OVCAR-8 ovarian; 91.7% in the experiment on OVCAR-5 ovarian; 100% in the experiment with OVCAR-4 ovarian; 97.1% with SK-OV-3 ovarian. The growth is 83% in the experiment on IGROV1 ovarian; 75% with OVCAR-3 ovarian; 106% with HS 578T breast; 75.8% in the experiment on NCI/ADR-RES ovarian; 75.4% with T-47D breast; 88.4% in the experiment with BT-549 breast. The growth was 29.9% in the experiment with MDA-MB-435 melanoma; 75.6% in the experiment on SW-620 colon; 70.6% with MCF7 breast; 92.4% with HCT-116 colon; 92.4% in the experiment on HCC-2998 colon; 67.7% in the experiment on KM12 colon.
On to `COc1ccc(NC(=O)c2sc3nc4c(cc3c2N)C(O)CCC4)cc1` (configuration not stated), for which the growth in the experiment with SR leukemia was 67.6%; in the experiment on RPMI-8226 leukemia, 103%; in the experiment on OVCAR-8 ovarian, 101%; in the experiment on OVCAR-5 ovarian it was 104%; in the experiment with OVCAR-4 ovarian, 95.6%; in the experiment on SK-OV-3 ovarian, 112%. Besides, the growth was 106% in the experiment on IGROV1 ovarian; 104% in the experiment with OVCAR-3 ovarian; 112% in the experiment on HS 578T breast; 102% with NCI/ADR-RES ovarian; 93.9% with T-47D breast; 97.4% with BT-549 breast. In addition, the growth with MDA-MB-435 melanoma was 84.6%; with SW-620 colon, 95.8%; with MCF7 breast it was 89.6%; with HCT-116 colon, 104%; with HCC-2998 colon it was 113%; with KM12 colon, 98%.
On to `Oc1ccccc1-c1nnc(Cn2c(Cc3cccc4ccccc34)nc3ccccc32)o1`, for which the growth is 94.8% in the experiment on SR leukemia; 95.8% in the experiment on RPMI-8226 leukemia; 101% in the experiment on OVCAR-8 ovarian; 96.8% with OVCAR-5 ovarian; 99.2% with OVCAR-4 ovarian; 98.7% in the experiment with SK-OV-3 ovarian. Further, the growth with IGROV1 ovarian was 111%; in the experiment on OVCAR-3 ovarian, 101%; with HS 578T breast, 99.5%; with NCI/ADR-RES ovarian it was 93.8%; with T-47D breast, 89.6%; in the experiment on BT-549 breast it was 101%. Also, the growth in the experiment with MDA-MB-435 melanoma was 111%; with SW-620 colon, 103%; in the experiment on MCF7 breast, 102%; in the experiment on HCT-116 colon, 100%; in the experiment on HCC-2998 colon, 104%; in the experiment with KM12 colon it was 98.8%.
As to `O=C(NCc1cn(Cc2cccc(Oc3ccccc3)c2)nn1)c1cccnc1Nc1ccccc1`, the growth is 16.3% in the experiment on SR leukemia; 52.7% in the experiment with RPMI-8226 leukemia; 62.6% in the experiment on OVCAR-8 ovarian; 89.1% in the experiment with OVCAR-5 ovarian; 74.9% in the experiment with OVCAR-4 ovarian; 49.6% with SK-OV-3 ovarian. Also, the growth with IGROV1 ovarian is 94.1%; with OVCAR-3 ovarian, 42.1%; in the experiment on HS 578T breast, 54.7%; with NCI/ADR-RES ovarian it was 23.6%; with T-47D breast, 72.3%; in the experiment on BT-549 breast, 81.8%. Besides, the growth with MDA-MB-435 melanoma was -8.66% (active); in the experiment on SW-620 colon, 40.8%; in the experiment with MCF7 breast, 18.1%; in the experiment on HCT-116 colon, 26.1%; in the experiment with HCC-2998 colon, 57.1%; in the experiment on KM12 colon, 29.5%.
Take `COc1cc(C(c2c[nH]c3ccccc23)N2CCCC2)ccc1OCc1ccccc1` (configuration not stated): the growth with SR leukemia is 34.9%; in the experiment with RPMI-8226 leukemia it was 32.3%; in the experiment on OVCAR-8 ovarian, 80.4%; in the experiment on OVCAR-5 ovarian, 97.1%; in the experiment on OVCAR-4 ovarian, 91.8%; in the experiment on SK-OV-3 ovarian it was 89.5%. Further, the growth in the experiment with IGROV1 ovarian was 48.1%; in the experiment with OVCAR-3 ovarian, 75.5%; in the experiment with HS 578T breast it was 57.2%; in the experiment with NCI/ADR-RES ovarian, 76.5%; with T-47D breast, 81.5%; in the experiment on BT-549 breast it was -2.45% (active). The growth in the experiment with MDA-MB-435 melanoma was 96.8%; with SW-620 colon, 98.9%; with MCF7 breast, 83.4%; with HCT-116 colon, 69%; with HCC-2998 colon, 96.2%; in the experiment on KM12 colon it was 92.2%.
Turning to `Nc1c(C(=O)NC2CCCCC2)sc2nc3c(cc12)C(=O)CCC3`, the growth was 78.7% with SR leukemia; 100% in the experiment with RPMI-8226 leukemia; 101% with OVCAR-8 ovarian; 114% in the experiment with OVCAR-5 ovarian; 105% with OVCAR-4 ovarian; 120% in the experiment with SK-OV-3 ovarian. The growth in the experiment with IGROV1 ovarian was 116%; in the experiment on OVCAR-3 ovarian, 112%; with HS 578T breast, 102%; with NCI/ADR-RES ovarian it was 102%; in the experiment on T-47D breast it was 94.2%; in the experiment on BT-549 breast it was 95.4%. Also, the growth is 54.7% in the experiment on MDA-MB-435 melanoma; 98.8% in the experiment with SW-620 colon; 83.2% with MCF7 breast; 102% in the experiment with HCT-116 colon; 121% in the experiment on HCC-2998 colon; 91.8% in the experiment with KM12 colon.
As to `O=[N+]([O-])c1cc2ncccc2c2ncccc12`, the growth in the experiment with SR leukemia was 74%; in the experiment with RPMI-8226 leukemia, 82.8%; in the experiment on OVCAR-8 ovarian, 63.3%; in the experiment with OVCAR-5 ovarian, 98.3%; in the experiment on OVCAR-4 ovarian, 103%; with SK-OV-3 ovarian it was 94.4%. For the same compound, the growth in the experiment with IGROV1 ovarian is 56.3%; in the experiment on OVCAR-3 ovarian, 84.5%; in the experiment with HS 578T breast, 104%; with NCI/ADR-RES ovarian, 75.1%; in the experiment on T-47D breast, 74.6%; with BT-549 breast, 89.6%. Moreover, the growth in the experiment with MDA-MB-435 melanoma is 61.9%; with SW-620 colon, 85.4%; in the experiment with MCF7 breast it was 60.6%; in the experiment with HCT-116 colon it was 53.5%; in the experiment with HCC-2998 colon it was 108%; with KM12 colon it was 96.3%.

The values above are taken from PubChem BioAssay (NCI).
